TDP-43 tox inh: qHTS of TDP-43 Inhibitors: NCGC Sytravon Library Screen. yeast TDP-43 toxicity rescue, BacTiter-Glo growth, 24 h. Potency, µM (titrated, usually from 46.1 µM), hits mostly activators. 45,000 compounds, 0.45% hits. AID 1347073, 2019; active = well fitted activation curve with a large enough effect; also: 0% is about no effect; nearly all actives have a fitted effect of over 55% in size
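TDP-43-expressing yeast, pregrown in raffinose, seeded at OD600 0.02 in galactose medium with compound for 24 hr at 30 deg C. Growth read by BacTiter-Glo luminescence, so rescue of toxicity appears as activation.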
Numbers without * were called inactive; i = inactive. This is one part of a sample in which hits are shown more often than they occur. Potency is read from the fitted curve at half-maximal effect.

SMILES	TDP-43 tox inh
Cc1ccc(-n2nc3c(=O)n(CC(=O)Nc4ccccc4F)nc(C)c3c2C)c(C)c1	i
O/N=C/c1ccc(OCc2ccccc2)c(Br)c1	11µM*
Cc1nc2nncn2c(N2CCN(c3ccccc3)CC2)c1C	i
O=C(Oc1ccnc2cc(Cl)ccc12)N1CCCCCC1	3.2µM*
CCCc1nnc2c(N(C)S(=O)(=O)c3ccc(C)cc3)nc3ccccc3n12	i
COc1ccc(-n2c(-c3ccc(Cl)cc3Cl)n[nH]c2=S)c(OC)c1	i
CCSc1ncc(Cl)c(C(=O)Nc2c(C(=O)Nc3ccc(Cl)cc3)oc3ccccc23)n1	i
O=C(NCC1CCN(C(=O)c2cccc([N+](=O)[O-])c2)CC1)c1cccc([N+](=O)[O-])c1	i
CCOc1ccccc1C(=O)Nc1cc(-c2nc3cccnc3s2)ccc1C	i
COc1ccccc1N1CCN(C(=O)c2ccc(NS(=O)(=O)c3ccc(C)cc3)cc2)CC1	i
CC1=C(C(=O)Nc2cccc(C)c2C)C2(CCCCC2)OC1=O	i
Cc1ccc(O)c(C(CC(=O)NCC2(c3ccccc3)CCCC2)c2ccccc2)c1 (stereo not drawn)	i
COc1ccc2c(c1)[nH]c1c(=O)n(CCN3CCOCC3)cnc12	i
CCOC(=O)c1c(N)sc(N)c1C(=O)OCC	i
CC(=O)Nc1ccccc1-c1nc2ccccc2n(Cc2cccc(Br)c2)c1=O	i
CCCCN(C(C)=O)c1c(CC)nc2ccc(C(=O)NCCc3ccccn3)cn12	i
COc1ccccc1NC(=O)CCn1cnc2ccccc2c1=O	i
CC(NC(=O)OCc1ccccc1)C(=O)Oc1cc2oc(=O)cc(-c3ccccc3)c2cc1Cl (stereo not drawn)	4.5µM*
CC(C)CCN1C(=O)c2ccccc2CC1(C)C(=O)NC1CCCCC1 (stereo not drawn)	i
Cn1c(=O)c2cc(NC(=O)NCCc3ccccc3)ccc2n1Cc1cccc(C(F)(F)F)c1	i
CC(C1CC2CCC1C2)n1c(-c2cccs2)n[nH]c1=S (stereo not drawn)	14µM*
CC(=O)Nc1ccc(OCCOc2ccccc2C(C)=O)cc1	i
COCCNC(=O)C1(C)CCN(C(=O)C2(c3ccc(Cl)cc3)CCCC2)C1 (stereo not drawn)	i
O=C(Cc1ccccc1)Nc1ccc(F)cc1	i
O=C(NCCCc1nc2ccccc2n1Cc1ccc(Cl)cc1)c1ccco1	i
SMILES	TDP-43 tox inh
Cc1ccc(-c2nc(NC(=O)CSc3ncnc4sc5c(c34)CCC(C)C5)ns2)cc1 (stereo not drawn)	i
CC1CC(OC(=O)c2ccccc2C(=O)c2ccc(Cl)cc2)C(=O)O1 (stereo not drawn)	i
COc1ccc(NC(=O)Cn2nnc(-c3nc(-c4ccncc4)no3)c2N)cc1OC	i
CCc1nc2ccc(C(=O)NCc3ccc(OC)cc3)cn2c1N(CCC(C)C)CCN(C)C	i
NC(=S)N/N=C/c1cccc(/C=N/NC(N)=S)c1	i
Cc1cccc(CSCCNC(=O)CN(c2ccccc2)S(=O)(=O)N(C)C)c1	i
COC(=O)Cn1nc(C)c2c(C)n(-c3ccccc3)nc2c1=O	i
Cc1ccc(CN(C(=O)COc2c(C)cccc2C)C2CCS(=O)(=O)C2)o1 (stereo not drawn)	i
CN(c1nc2ccccc2nc1Cl)S(=O)(=O)c1ccccc1	13µM*
CC1CCCN(CC(=O)NNC(=O)COc2ccc(Br)cc2)C1 (stereo not drawn)	i
COC(=O)c1cc(C(=O)Nc2ccc(Cl)cn2)cc([N+](=O)[O-])c1	i
O=C(NCc1cccc(Cl)c1)c1ccc(-c2cccnc2)c2ccoc12	14µM*
Cc1ccc(C)c(CN2C(=O)c3ccccc3S(=O)(=O)c3ccc(C(=O)N4CCOCC4)cc32)c1	i
COc1cc(C(=O)NNC(=O)c2ccc3c(c2)OCCO3)cc(OC)c1OC	i
COc1cc(Cl)cc(/C=C/c2ccc3ccccc3n2)c1OC(C)=O	13µM*
Nc1c(-c2nc(-c3ccncc3)no2)nnn1CC(=O)Nc1ccccc1	i
Oc1ccc(N2CCN(c3ccnc4cc(Cl)ccc34)CC2)cc1	i
Nc1c(-c2ccccc2)c(CN2CCOCC2)nn1-c1cccc([N+](=O)[O-])c1	i
COc1cc(OC)c(NC(=O)C2=C(C)C(=O)OC23CCCCC3)cc1Cl	i
COc1cccc(C(O)c2nc(-c3ccccc3C)cs2)c1 (stereo not drawn)	11µM*
Cc1ccccc1-c1cc2nc(NCCCN(C)C)n(C)c(=O)c2s1	i
COc1cccc(CNC(=O)C2CCN(c3nnc(-n4c(C)ccc4C)s3)CC2)c1	i
COc1ccc(CN(CCC(c2ccc3c(c2)OCO3)c2ccccc2OC)C(C)=O)cc1 (stereo not drawn)	i
Cc1ccc(C)c(CN2C(=O)c3ccccc3S(=O)(=O)c3ccc(C(=O)N4CCc5ccccc54)cc32)c1	i
COc1ccc(-c2csc(NCc3ccco3)n2)cc1C	18µM*
SMILES	TDP-43 tox inh
CC(C)(C)c1ccc(-c2nc(S(=O)(=O)c3ccccc3)c(N3CCOCC3)o2)cc1	i
COc1cccc(NC(=O)Cn2c(=O)n(CC(=O)NCCc3ccccc3)c(=O)c3sccc32)c1	i
CN1CCN(c2ccc([N+](=O)[O-])cc2C(=O)c2ccccc2)CC1	i
CCc1ccccc1NC(=O)N1CCCn2nc(C)cc21	i
COc1ccccc1-c1nc2cc3ccccc3cc2nc1-c1ccccc1OC	i
COc1cccc(C(C)(O)c2nc(-c3cncnc3)cs2)c1 (stereo not drawn)	i
CCCSc1nc2sc3c(c2c(=O)n1Cc1ccccc1)CC(C)(CC)OC3 (stereo not drawn)	i
CC(C)c1ccc(/C=C/C(=O)O)cc1	6.3µM*
Cn1cc(-c2ccc(C(=O)NCc3cccc(Cl)c3)c3occc23)cn1	i
NC(=O)C1(N2CCCCC2)CCN(C(=O)Nc2ccc(F)cc2F)CC1	i
CN(Cc1ccc(F)cc1)C(=O)C(c1ccccc1)c1ccccc1	i
O=C(c1cccc([N+](=O)[O-])c1)c1ccc2c(c1)OCCOCCOCCO2	i
COc1cccc(CNC(=O)c2oc3ccc4c(c3c2C)C(=O)CC(C)(C)O4)c1OC	i
CN(CC1COc2ccccc2O1)C(=O)CSc1nncs1 (stereo not drawn)	i
CC1CN(C(=O)CS(=O)(=O)Cc2ccccc2)CC(C)O1 (stereo not drawn)	i
CC(=O)c1c(C)[nH]c(C(=O)Nc2nc(-c3ccccc3)c(C)s2)c1C	i
COc1ccc(NC(=O)c2cc(S(=O)(=O)NCC3COc4ccccc4O3)ccc2F)cc1 (stereo not drawn)	25µM*
CC(C)C(=O)Nc1nc2ccc(S(C)(=O)=O)cc2s1	i
CCOC(=O)C1CCCN(C(=O)c2ccc3c(c2)N(Cc2ccccc2)C(=O)c2ccccc2S3(=O)=O)C1 (stereo not drawn)	i
COc1cccc(N2CCN(C(=O)Nc3ccccc3Cl)CC2)c1	i
CN(C)c1oc(/C=C/c2ccc(F)cc2)nc1C#N	i
COc1ccc(NCc2ccc([N+](=O)[O-])s2)c(OC)c1	13µM*
Cc1cccc(N2CCN(C(=O)/C=C/c3cccs3)CC2)c1C	14µM*
Cc1ccc(NC(=O)c2c(C)oc3ccc(O)c(CN(C)Cc4ccccc4)c23)c(C)c1	i
O=C(c1cc(C2CCCCN2S(=O)(=O)c2cccs2)on1)N1CCOCC1 (stereo not drawn)	i
Clc1ccccc1-c1cnc2sc(NCc3ccc4c(c3)OCO4)nn12	5µM*
COc1ccccc1CC(=O)Nc1nc(-c2ccc(F)c(F)c2)cs1	13µM*
CC(C)(C)c1n[nH]c(=S)n(/N=C/c2cccs2)c1=O	i
